Measurements reported in the supplement of paper PMC8728848.
About 410 targets per protein were measured; listed, in parts, are those with the strongest signals and a random draw of the rest.

How the values were obtained:
Assay in all cases: glycan array binding signal (z-score within array); higher = stronger binding
Conditions in all cases: glycan notation: IUPAC condensed, linker removed
[1] = target: Fuc(a1-2)Gal(b1-3)[Fuc(a1-4)]GlcNAc
How it was run: (§1)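 Glycan array data were curated from 3228 arrays in the Consortium for Functional Glycomics database and kept only where the protein sequence was available. Glycan names were converted to IUPAC-condensed notation, and columns mapping to the same glycan were averaged. The binding signal is a within-array Z-score, averaged across arrays of the same protein sequence at different concentrations or buffers and across linkers. Negative Z-scores can be read as non-binding.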

[2] = target: Fuc(a1-2)[Gal(a1-3)]Gal(b1-4)GlcNAc(b1-2)Man(a1-3)[Fuc(a1-2)[Gal(a1-3)]Gal(b1-4)GlcNAc(b1-2)Man(a1-6)]Man(b1-4)GlcNAc(b1-4)GlcNAc
How it was run: as §1

[3] = target: Fuc(a1-2)[GalNAc(a1-3)]Gal(b1-3)GlcNAc(b1-2)Man(a1-3)[Fuc(a1-2)[GalNAc(a1-3)]Gal(b1-3)GlcNAc(b1-2)Man(a1-6)]Man(b1-4)GlcNAc(b1-4)GlcNAc
How it was run: as §1

[4] = target: Fuc(a1-3)[Gal(b1-4)]GlcNAc(b1-2)Man(a1-3)[Fuc(a1-3)[Gal(b1-4)]GlcNAc(b1-2)Man(a1-6)]Man(b1-4)GlcNAc(b1-4)GlcNAc
How it was run: as §1

[5] = target: Fuc(a1-3)[Gal(b1-4)]GlcNAc(b1-3)Gal(b1-3)[Fuc(a1-4)]GlcNAc
How it was run: as §1

[6] = target: Gal(a1-3)Gal(b1-3)GlcNAc(b1-2)Man(a1-3)[Gal(a1-3)Gal(b1-3)GlcNAc(b1-2)Man(a1-6)]Man(b1-4)GlcNAc(b1-4)GlcNAc
How it was run: as §1

[7] = target: Gal(b1-3)[GlcNAc(b1-6)]GalNAc
How it was run: as §1

[8] = target: Gal(b1-4)GlcNAc(a1-6)Gal(b1-4)GlcNAc
How it was run: as §1

[9] = target: Gal3S(b1-3)[Fuc(a1-4)]GlcNAc
How it was run: as §1

[10] = target: Gal6S(b1-4)Glc
How it was run: as §1

[11] = target: GalNAc(a1-3)Gal
How it was run: as §1

[12] = target: GlcNAc(a1-4)Gal(b1-4)GlcNAc(b1-3)Gal(b1-4)GlcNAc(b1-3)Gal(b1-4)GlcNAc
How it was run: as §1

[13] = target: GlcNAc(a1-4)Gal(b1-4)GlcNAc(b1-3)Gal(b1-4)[Fuc(a1-3)]GlcNAc(b1-3)Gal(b1-4)[Fuc(a1-3)]GlcNAc
How it was run: as §1

[14] = target: Man(a1-3)[Man(a1-6)]Man(a1-6)[Man(a1-3)]Man
How it was run: as §1

[15] = target: Neu5Ac(a2-3)Gal(b1-3)GalNAc(b1-4)[Neu5Ac(a2-3)]Gal(b1-4)Glc
How it was run: as §1

[16] = target: Neu5Ac(a2-3)Gal(b1-3)GlcNAc
How it was run: as §1

[17] = target: Neu5Ac(a2-3)Gal(b1-4)GlcNAc(b1-3)Gal(b1-4)GlcNAc(b1-3)Gal(b1-4)GlcNAc
How it was run: as §1

[18] = target: Neu5Ac(a2-3)Gal(b1-4)GlcNAc(b1-3)Gal(b1-4)[Fuc(a1-3)]GlcNAc
How it was run: as §1

[19] = target: Neu5Ac(a2-3)Gal(b1-4)GlcNAc(b1-6)[Neu5Ac(a2-3)Gal(b1-3)]GalNAc
How it was run: as §1

[20] = target: Neu5Ac(a2-3)Gal(b1-4)[Fuc(a1-3)]GlcNAc(b1-3)GalNAc
How it was run: as §1

[21] = target: Neu5Ac(a2-3)Gal(b1-4)[Fuc(a1-3)]GlcNAc6S
How it was run: as §1

[22] = target: Neu5Ac(a2-6)Gal(b1-4)GlcNAc(b1-2)Man(a1-6)[GlcNAc(b1-2)Man(a1-3)]Man(b1-4)GlcNAc(b1-4)GlcNAc
How it was run: as §1

[23] = target: Neu5Ac(a2-6)GlcNAc(b1-4)GlcNAc(b1-4)GlcNAc
How it was run: as §1

[24] = target: Neu5Ac(a2-8)Neu5Ac(a2-8)Neu5Ac(a2-8)Neu5Ac(a2-3)[GalNAc(b1-4)]Gal(b1-4)Glc
How it was run: as §1

[25] = target: Neu5Gc(a2-3)Gal(b1-3)[Fuc(a1-4)]GlcNAc
How it was run: as §1

[26] = target: Fuc(a1-2)Gal(b1-4)Glc6S
How it was run: as §1

[27] = target: Fuc(a1-2)Gal(b1-4)[Fuc(a1-3)]GlcNAc(b1-3)Gal(b1-4)[Fuc(a1-3)]GlcNAc
How it was run: as §1

[28] = target: Fuc(a1-2)Gal6S(b1-4)Glc
How it was run: as §1

[29] = target: Fuc(a1-2)[GalNAc(b1-3)]Gal
How it was run: as §1

[30] = target: Fuc(a1-3)[Gal(b1-4)]Glc6S
How it was run: as §1

[31] = target: Fuc(a1-3)[Gal(b1-4)]GlcNAc(b1-3)GalNAc
How it was run: as §1

[32] = target: Fuc(a1-3)[Gal3S(b1-4)]GlcNAc6S
How it was run: as §1

[33] = target: Gal(a1-2)Gal
How it was run: as §1

[34] = target: Gal(a1-3)Gal
How it was run: as §1

[35] = target: Gal(a1-3)Gal(b1-4)GlcNAc(b1-3)GalNAc
How it was run: as §1

[36] = target: Gal(a1-4)Gal(b1-4)GlcNAc(b1-2)Man(a1-3)[Gal(a1-4)Gal(b1-4)GlcNAc(b1-2)Man(a1-6)]Man(b1-4)GlcNAc(b1-4)GlcNAc
How it was run: as §1

[37] = target: Gal(a1-6)Glc
How it was run: as §1

[38] = target: Gal(b1-4)GlcNAc(b1-2)Man(a1-6)[Man(a1-3)]Man(b1-4)GlcNAc(b1-4)GlcNAc
How it was run: as §1

[39] = target: Gal(b1-4)GlcNAc(b1-3)Gal(b1-4)GlcNAc
How it was run: as §1

[40] = target: Gal(b1-4)GlcNAc(b1-3)[Gal(b1-4)GlcNAc(b1-6)]GalNAc
How it was run: as §1

[41] = target: Gal(b1-4)GlcNAc(b1-6)GalNAc
How it was run: as §1

[42] = target: GalNAc(b1-3)Gal
How it was run: as §1

[43] = target: GalNAc(b1-3)Gal(a1-4)Gal(b1-4)GlcNAc(b1-3)Gal(b1-4)Glc
How it was run: as §1

[44] = target: GlcNAc(b1-2)[GlcNAc(b1-4)]Man(a1-3)[GlcNAc(b1-2)Man(a1-6)]Man(b1-4)GlcNAc(b1-4)GlcNAc
How it was run: as §1

[45] = target: GlcNAc(b1-4)GlcNAc
How it was run: as §1

[46] = target: GlcNAc(b1-6)GalNAc
How it was run: as §1

[47] = target: Man(a1-2)Man(a1-3)Man
How it was run: as §1

[48] = target: Man(a1-2)Man(a1-3)[Man(a1-2)Man(a1-6)]Man(a1-6)[Man(a1-2)Man(a1-2)Man(a1-3)]Man
How it was run: as §1

[49] = target: Man(a1-3)[Man(a1-6)]Man(a1-6)[Man(a1-3)]Man(b1-4)GlcNAc(b1-4)GlcNAc
How it was run: as §1

[50] = target: Neu5Ac(a2-3)Gal(b1-3)GlcNAc(b1-3)Gal(b1-3)GlcNAc
How it was run: as §1

[51] = target: Neu5Ac(a2-3)Gal(b1-3)[Fuc(a1-4)]GlcNAc(b1-3)Gal(b1-3)[Fuc(a1-4)]GlcNAc
How it was run: as §1

[52] = target: Neu5Ac(a2-3)Gal(b1-3)[Neu5Ac(a2-3)Gal(b1-4)]GlcNAc
How it was run: as §1

[53] = target: Neu5Ac(a2-3)Gal(b1-4)GlcNAc(b1-6)[Gal(b1-3)]GalNAc
How it was run: as §1

[54] = target: Neu5Ac(a2-3)GalNAc(b1-4)GlcNAc
How it was run: as §1

[55] = target: Neu5Ac(a2-6)Gal(b1-4)GlcNAc
How it was run: as §1

[56] = target: Neu5Ac(a2-6)Gal(b1-4)GlcNAc(b1-2)Man(a1-3)Man(b1-4)GlcNAc(b1-4)GlcNAc
How it was run: as §1

[57] = target: Neu5Ac(a2-6)Gal(b1-4)GlcNAc(b1-2)Man(a1-3)[Man(a1-6)]Man(b1-4)GlcNAc(b1-4)GlcNAc
How it was run: as §1

[58] = target: Neu5Ac(a2-6)Gal(b1-4)GlcNAc(b1-2)Man(a1-6)[Man(a1-3)]Man(b1-4)GlcNAc(b1-4)GlcNAc
How it was run: as §1

[59] = target: Neu5Ac(a2-8)Neu5Ac
How it was run: as §1

[60] = target: Neu5Ac(a2-8)Neu5Ac(a2-8)Neu5Ac(a2-3)[GalNAc(b1-4)]Gal(b1-4)Glc
How it was run: as §1

B1: SAG1 (Toxoplasma gondii), P13664 (protein)
chain: MSVSLHHFIISSGFLTSMFPKAVRRAVTAGVFAAPTLMSFLRCGVMASDPPLVANQVVTCPDKKSTAAVILTPTENHFTLKCPKTALTEPPTLAYSPNRQICPAGTTSSCTSKAVTLSSLIPEAEDSWWTGDSASLDTAGIKLTVPIEKFPVTTQTFVVGCIKGDDAQSCMVTVTVQARASSVVNNVARCSYGADSTLGPVKLSAEGPTTMTLVCGKDGVKVPQDNNQYCSGTTLTGCNEKSFKDILPKLTENPWQGNASSDKGATLTIKKEAFPAESKSVIIGCTGGSPEKHHCTVKLEFAGAAGSAKSAAGTASHVSIFAMVIGLIGSIAACVA
glycan array binding signal (z-score) [1]: 0.139
glycan array binding signal (z-score) [2]: 0.615
glycan array binding signal (z-score) [3]: -0.505
glycan array binding signal (z-score) [4]: 1.86
glycan array binding signal (z-score) [5]: -0.232
glycan array binding signal (z-score) [6]: 1.47
glycan array binding signal (z-score) [7]: -0.229
glycan array binding signal (z-score) [8]: -0.386
glycan array binding signal (z-score) [9]: 7.52
glycan array binding signal (z-score) [10]: -0.579
glycan array binding signal (z-score) [11]: -0.761
glycan array binding signal (z-score) [12]: 0.265
glycan array binding signal (z-score) [13]: 2.24
glycan array binding signal (z-score) [14]: -0.442
glycan array binding signal (z-score) [15]: 0.728
glycan array binding signal (z-score) [16]: 0
glycan array binding signal (z-score) [17]: -0.703
glycan array binding signal (z-score) [18]: 1.71
glycan array binding signal (z-score) [19]: 1.61
glycan array binding signal (z-score) [20]: 3.63
glycan array binding signal (z-score) [21]: -0.651
glycan array binding signal (z-score) [22]: -0.2
glycan array binding signal (z-score) [23]: -0.384
glycan array binding signal (z-score) [24]: -0.241
glycan array binding signal (z-score) [25]: 0.031

B2: cupB6 (Pseudomonas aeruginosa), Q02SP7 (protein)
chain: MSMRLFPGRVSLRRRPGAQARQALVLGLCCLTGGQAWALNEVALNCSFGNGKGLPWRVVNELTSGTAKGTVLFARPVSLFLSYKPQASQEAHELVLGGNWSGVGYPGPYGTVASDVKGIGYRISVDAQDGVKRVIPVDNQPHALDKRVTSFSGSTTSDYLQELVLTVDPGELPAGDLKVTSVSGSATLNLWAVDRLKGEASIGSVLAVPADNYPTGVCRKPYSLIGPASIAIGGGPPPPPIPKKCKVEVGREINVKLGSVALKNFPRVNDTSTERSFDISLSECAALAKPEIAFRDKYVSAQQADPTILSLKSGGAAGFGIVVKNGLDQQRIRFDGTPYPMRRVGDSADLPLSAAYIRIGAEGELKAGVADGAAEFTFTFP
glycan array binding signal (z-score) [1]: 19.6
glycan array binding signal (z-score) [26]: 0.336
glycan array binding signal (z-score) [27]: 0.023
glycan array binding signal (z-score) [28]: 0.068
glycan array binding signal (z-score) [29]: -0.269
glycan array binding signal (z-score) [30]: -0.171
glycan array binding signal (z-score) [31]: 0.027
glycan array binding signal (z-score) [32]: 0.36
glycan array binding signal (z-score) [33]: -0.079
glycan array binding signal (z-score) [34]: -0.05
glycan array binding signal (z-score) [35]: 0.099
glycan array binding signal (z-score) [36]: 0.472
glycan array binding signal (z-score) [37]: -0.09
glycan array binding signal (z-score) [38]: 0.004
glycan array binding signal (z-score) [39]: -0.185
glycan array binding signal (z-score) [40]: -0.207
glycan array binding signal (z-score) [41]: -0.128
glycan array binding signal (z-score) [42]: 0.216
glycan array binding signal (z-score) [43]: -0.12
glycan array binding signal (z-score) [44]: -0.121
glycan array binding signal (z-score) [45]: -0.037
glycan array binding signal (z-score) [46]: -0.194
glycan array binding signal (z-score) [47]: 0.328
glycan array binding signal (z-score) [48]: 0.065
glycan array binding signal (z-score) [49]: -0.11
glycan array binding signal (z-score) [50]: 0.048
glycan array binding signal (z-score) [51]: 0.124
glycan array binding signal (z-score) [52]: -0.26
glycan array binding signal (z-score) [53]: -0.006
glycan array binding signal (z-score) [20]: 0.376
glycan array binding signal (z-score) [54]: -0.177
glycan array binding signal (z-score) [55]: -0.15
glycan array binding signal (z-score) [56]: 0.058
glycan array binding signal (z-score) [57]: 0.325
glycan array binding signal (z-score) [58]: 0.107
glycan array binding signal (z-score) [59]: -0.002
glycan array binding signal (z-score) [60]: -0.074
glycan array binding signal (z-score) [24]: -0.043
